# Only some compounds are listed: those with a hit (about 12% of all), similar ones and a draw of the others.
# NS1 inh – influenza NS1 inhibition; AID 2326; Potency, µM (series often up to 46.1 µM), without a hit: at the top dose activity, positive = more growth; actives 0.4% (n = 270,000); also: potency is read from the fitted curve at half-maximal effect; actives are rising curves; nearly all actives have a fitted effect of over 50% in size
#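 Compounds were scored for reversing the slow growth caused by influenza A NS1 in S. cerevisiae, measured by optical density at 600 nm. Assay medium contained 2% galactose at pH 6.0; NS1-free yeast of the same strain were the positive control.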
# SARS PLP yeast – SARS-CoV PLP inhibition in yeast. Potency, µM (highest dose often 32.9 µM), for inactives: top-dose activity, positive = growth rescue, usual class: activators. AID 485353. S. cerevisiae expressing SARS-CoV PLpro, growth rescue. actives 0.19% (n = 330,000); also: potency is read from the fitted curve at half-maximal effect; 0% is about no effect; nearly all actives have a fitted effect of over 55% in size
# Shiga inhibitor – inhibitors of Shiga toxin in Vero cells; Vero cells, Shiga toxin protein synthesis inhibition reporter; inhibition, % at 38.7 µM; actives 9.2% (n = 290,000); AID 2315; in the data active = inhibition mostly above about 28%, no sharp cut-off; inactive = mostly below about 43%; also: 0% is about no effect
# Cycloheximide cs – affects cycloheximide protein synthesis inhibition readout, counter-screen; cell reporter, cycloheximide protein synthesis inhibition counterscreen; max response, %; actives 12% (n = 300,000); in the data active = max response mostly above about 13%, no sharp cut-off; inactive = mostly below about 14%; also: read at 38.3 µM for the half of the compounds with a filed dose; 0% is about no effect
# * marks the source's active call; other numbers are inactive results; ? = inconclusive; . = no result given; + = active, no number. Unless noted, calls follow the shape of the full dose curve.
SMILES,NS1 inh,SARS PLP yeast,Shiga inhibitor,Cycloheximide cs
CCN(CC)c1ccc(N=Nc2ncn[nH]2)cc1,.,-7%,124*,34*
COc1cccc(NC(=O)c2cc3ccccc3oc2=O)c1,-7%,5%,.,42*
O=[N+]([O-])c1cccc(/C=N/N2CCN(Cc3ccccc3)CC2)c1,.,3%,83*,27*
Cc1ccc2oc(C(=O)NCCCN3CCOCC3)c(C)c2c1,-1%,4%,71*,44*
COc1ccc2oc(C(=O)OCC(=O)NC3CC3)c(C)c2c1,-14%,2%,16,9
COCCN(C(=O)COC(=O)c1cnc(C)cn1)c1c(N)n(Cc2ccccc2)c(=O)[nH]c1=O,.,2%,.,.
CCOC(=O)c1cc(C#N)c(Nc2ccc(C)cc2)nc1C(F)(F)F,-4%,0%,35,-2
C/C(=N\NC(=O)c1nnn(-c2nonc2N)c1C)c1ccc(OCc2ccccc2)cc1,14%,0%,57*,22*
CN(C)c1ccc(C(=O)OCC(=O)NC2CCCCCC2)cc1,.,-4%,-11,0
CC(=O)NS(=O)(=O)c1ccc(N2C(=O)c3ccccc3C2=O)cc1,.,0%,6,0
CCOC(=O)c1sc(Nc2nc3cc4c(cc3s2)OCO4)cc1C,?,8%,82*,43*
COc1cc(OC)cc(C(=O)NCC2CCCN(C(=O)c3csc(C(C)C)n3)C2)c1 (configuration not stated),7%,-2%,-8,21*
COCCNC(=O)C(c1ccccc1)N(C(=O)Cn1nnc2ccccc21)c1cccnc1 (configuration not stated),-1%,3%,18,3
N#C/C(=C\c1ccc(-c2ccc(Cl)c(C(=O)O)c2)o1)c1nc2ccccc2[nH]1,.,6%,.,.
CN(C)c1ccc(N=Nc2ccccc2C(=O)OCC(=O)N(C)C2CCCCC2)cc1,-3%,-14%,29*,27*
CCN(CC)C(=O)CSc1nc2sc3c(c2c(=O)n1CCCOC)CCC3,3%,2%,.,-2
O=C(CSc1ncnc2c1cnn2CCc1ccccc1)Nc1cccc(C(F)(F)F)c1,4%,0%,-3,14
CC(C)(C)NC(=O)CSc1ncnc2c1cnn2-c1ccccc1,2%,3%,32,30*
COc1ccccc1-n1c(=O)oc2ccc(Cl)cc2c1=O,-141%,-27%,86*,59*
Nc1ccccc1C(=O)OCC(=O)c1ccc2c(c1)OCCO2,13%,5%,74*,31*
CC[C@H](C)[C@H](NC(=O)[C@H](C)NC(=O)[C@H](Cc1cnc[nH]1)NC(=O)[C@@H]1CCCN1C(=O)CNC(=O)[C@H](CC(C)C)NC(=O)[C@H](CC(C)C)NC(=O)[C@H](Cc1ccc(O)cc1)NC(=O)CNC(=O)[C@H](C)NC(=O)[C@H](CO)NC(=O)[C@H](CC(N)=O)NC(=O)[C@H](CC(C)C)NC(=O)[C@@H](NC(=O)[C@H](Cc1c[nH]c2ccccc12)NC(=O)CN)[C@@H](C)O)C(=O)O,.,.,-7,-5
COc1ccc(Cl)cc1C(=O)Nc1cccnc1,-15%,0%,.,8
COc1ccc(Nc2nnc(SCC3CCCO3)s2)cc1 (configuration not stated),-4%,-4%,54,24*
O=c1[nH]c(SCCOc2ccccc2F)nc2ccccc12,-1%,1%,61*,33*
NCC(=O)NC1(C(=O)O)CCCC1,-6%,.,.,.
SMILES,NS1 inh,SARS PLP yeast,Shiga inhibitor,Cycloheximide cs
CC1(C)C(=O)Nc2ccccc2N1C(=O)CSc1nnc2ccccn12,6%,25%,-2,-1
Clc1ccc(CN2CCN(c3ncccn3)CC2)cc1,-3%,1%,22,-2
O=C(Nc1nc(-c2cc3ccccc3oc2=O)cs1)c1ccc(Br)o1,5%,-3%,71,15
CCCCOC(=O)Nc1nnc(-c2ccccc2OC)s1,-7%,0%,-9,-1
Cc1ccc(/C=C/C(=O)N2CCCN(C(=O)/C=C/c3ccc(C)cc3)CC2)cc1,-6%,14%,34,16*
CCc1cc(C(=O)NNC(=S)Nc2cccc(C)c2)cs1,-11%,?,66*,28*
CCN(CCn1cccn1)C(=O)c1cc(COc2ccccc2SC)on1,-12%,-4%,94*,65*
Cc1ccc(NC(=O)c2nc[nH]c2C(=O)NCCCCNC(=O)c2[nH]cnc2C(=O)Nc2ccc(C)cc2)cc1,.,3%,.,.
Cc1ccccc1OCC(=O)Nc1cccc(N(C)S(C)(=O)=O)c1,-10%,?,+,15*
COc1ccc(-c2cc(C(=O)NC(C)C)no2)cc1,-14%,12%,58*,27
CCOc1ccccc1/C=N/Nc1ccccc1[N+](=O)[O-],3%,1%,-18,-2
Nc1nc(Nc2ccccc2)sc1C(=O)c1ccccc1,-32%,-2%,90*,36*
Cc1ccc(C)c(C(=O)Nc2nc3ccccc3[nH]2)c1,-4%,-1%,61*,24
Cc1ccc(NC(=O)COc2ccccc2C=O)cc1Cl,-8%,-2%,29,26*
Cc1ccc(OCCOc2cccc3ccc(C)nc23)c([N+](=O)[O-])c1,-6%,0%,51,13
Cc1ccccc1N1CCN(C2CCCN(C(=O)c3noc4c3CCCC4)C2)CC1 (configuration not stated),6%,-4%,-36,-1
